# Source: PubChem BioAssay AID1041 (National Center for Advancing Translational Sciences (NCATS), 2008)
# Values without a mark were called inactive.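 How the source made its calls: active means compound lifting p16 RNA above DMSO-treated cells by a clear fold change, a shift of a few PCR cycles; inactive means the rest, including any drop in level.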
# Assay: p16 Derepression/Induction Secondary Assay for qHTS Assay for Epigenetic Modulators
# Details: H358 cells, p16 mRNA RT-qPCR, 72 h; stronger effect = higher value
# Source text: NIH Molecular Libraries Screening Centers Network [MLSCN] NIH Chemical Genomics Center [NCGC] MLSCN Grant: 1 X01 MH079860-01 Assay Provider: Elisabeth D. Martinez, University of Texas SW Medical Center NCGC Assay Overview: This secondary assay characterizes selected actives identified in the qHTS of the Locus Derepression (LDR) assay (PubChem AID 597). The LDR assay detects the derepression of a GFP reporter that is stably integrated in a region of the genome of murine c127i mammary cells that is presumably silenced. Compounds that cause derepression of the locus to express GFP are identified by enumerating GFP positive cells using a laser-scanning microplate cytometer. Selected LDR actives were assayed for the induction of p16 gene expression, a gene silenced by dense methylation of its promoter. […]
# NCGC Assay Protocol Summary Exponentially growing H358 non-small cell lung cancer cells were treated daily with fresh media containing the indicated concentrations of compounds for 72 hr. Cellular RNA was extracted, quantified, DNAse treated and reverse transcribed. The resulting cDNA was amplified in TaqMan real time quantitative PCR assays (Applied Biosystems) containing validated primers specific for p16 (Hs00233365_m1). […] Gene expression was measured by fold-induction over control DMSO-treated samples (36-37 average cycle time). […]
smiles,measurement,value
CN1CSC(=S)N(C)C1,fold change,1
